49 compounds from PubChem BioAssay AID1259418 (Broad Institute, 2018) can be followed below.

Among all 3,400 compounds or so, about 840 (25%) were called active. Inconclusive results (about 11%) are left out.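 Rule for the calls: active = fitted half-maximal concentration of signal decrease at or below twice the sample's top tested concentration; inconclusive = flat curve between -70 and -30 percent, or poor fit; inactive = flat within 30 percent, signal rise, or potency above limit.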 Only a sample is shown. Potency and affinity values are given separately.

This test in a line: T. gondii growth inhibition with IFN-gamma, dose response, cell-based, ME49Luc, HeLa, luciferase, 72 h (AID 1259418). Conditions: T. gondii ME49Luc in IFN-y HeLa, active compounds read low, -100% = high-dose IFN-γ control wells; at 19.5 µM unless noted.
On to `Clc1ccc(-c2nc(N3CCN(Cc4ccc5c(c4)OCO5)CC3)c3ccccc3n2)cc1`, for which the max activity was 21.6% [at 2.6 µM] (inactive). `O=C(Nc1ccc(Cl)cc1)Nc1ccc(-c2nc(-c3ccccc3)co2)cc1`: the max activity was -18.8% [at 2.6 µM] (inactive). Under `COc1ccc(-c2nc(CN(c3ccc(OC)cc3)S(=O)(=O)c3ccccc3)c(C)o2)cc1` stands 21.2% [at 5 µM] (inactive); under `COc1ccc(-c2nc(CN(c3ccc(OC)cc3)S(=O)(=O)c3ccc(OC)cc3)c(C)o2)cc1`, 16.7% [at 5 µM] (inactive). The value for `Cc1oc(-c2ccc(OC(C)C)cc2)nc1CN(c1ccccc1)S(=O)(=O)c1ccccc1` was 5.29% (inactive); that for `Cc1oc(-c2ccccc2)nc1CN(c1ccccc1)S(=O)(=O)c1ccccc1` was 6.75% [at 2.6 µM] (inactive); that for `COc1ccc(N(Cc2nc(-c3ccc(C)cc3)oc2C)S(=O)(=O)c2ccc(OC)cc2)cc1` was 6.72% [at 1.35 µM] (inactive). Under `COc1ccc(-c2nc(CN(c3ccc(OC)cc3)S(=O)(=O)c3ccc(C)cc3)c(C)o2)cc1` stands -10.7% [at 0.16 µM] (inactive); under `COc1ccc(S(=O)(=O)N2CCC[C@@H]2C(=O)NCCc2csc(C)n2)cc1`, -6.98% [at 5 µM] (inactive).

Turning to `CCc1ccccc1NC(=O)COc1nc(C)nc2ccccc12`, the max activity was -12.9% [at 2.6 µM] (inactive). Under `COCCNC(=O)C1(C)CCC(=O)N1CCc1c[nH]c2ccccc12` (centres undefined) stands 3.62% (inactive); under `O=C(CC1N=C2c3ccccc3N=C(SCc3cccc(F)c3)N2C1=O)NCc1ccc2c(c1)OCO2` (centres undefined), 67.4% (inactive); under `Cc1cccc(CN2CCC3(CC2)N=C(c2cccc(F)c2)C(=O)N3)c1`, -7.22% (inactive). Under `Cc1cccc(-c2noc(-c3nnn(Cc4nc(-c5cccc(Cl)c5)oc4C)c3C)n2)c1` stands 60.4% (inactive). Under `CCN1CC(C(=O)O)CN2CCN(C(=O)c3ccncc3F)CC2C1` (centres undefined) stands 5.55% (inactive). On to `COc1ccc(-c2nc(Nc3ccc(C(C)C)cc3)c3ccccc3n2)cc1`, for which the max activity was 12% [at 5 µM] (inactive). The value for `O=C(NCCc1csc(-c2ccccc2)n1)[C@H]1CSCN1C(=O)c1cccc(F)c1` was -24.5% (inactive); that for `O=C(NCCc1csc(-c2ccccc2)n1)[C@H]1CCCN1C(=O)c1ccco1` was -10.6% [at 0.16 µM] (inactive); that for `Cc1ccc(S(=O)(=O)N2CC[C@@H]3[C@H]2c2cc(-c4cccc(C(=O)N(C)C)c4)ccc2N[C@@H]3CO)cc1` was 21.6% [at 10 µM] (inactive).

As to `O=C(Cc1ccccc1)N1CC[C@H]2[C@H](CO)Nc3ccc(C4=CCCCC4)cc3[C@H]21`, the max activity was 30.4% [at 10 µM] (inactive). Under `CN(C)C(=O)c1cccc(-c2ccc3c(c2)[C@H]2[C@H](CCN2C(=O)Cc2ccccc2)[C@@H](CO)N3)c1` stands 24.7% [at 5 µM] (inactive).

As for `COc1ccccc1-c1ccc2c(c1)[C@H]1[C@H](CCN1Cc1ccccc1F)[C@@H](CO)N2`, the max activity is 11.2% [at 1.2 µM] (inactive). Under `CCOc1ccc(C(=O)N2CCC3(CC2)Nc2cc(F)ccc2-n2cccc23)cc1` stands -6.53% [at 5 µM] (inactive). The value for `O=C(COc1ccc(Cl)cc1)N1CCC2(CC1)Nc1cc(F)ccc1-n1cccc12` was 9.43% [at 0.16 µM] (inactive). The value for `O=C(COc1ccccc1)N1CCC2(CC1)Nc1ccc(Cl)cc1-n1cccc12` was 8.01% [at 0.35 µM] (inactive); that for `Cc1cccc(OCC(=O)N2CCC3(CC2)Nc2ccc(C)c(C)c2-n2cccc23)c1` was 8.26% [at 0.16 µM] (inactive). For the compound `O=C(COc1ccc(Cl)cc1)N1CCC2(CC1)Nc1ccc(Cl)cc1-n1cccc12`, the max activity was 3.74% [at 0.68 µM] (inactive). The value for `Cc1nc2ccccc2n1CC(O)Cn1c2ccccc2c2ccccc21` (centres undefined) was 28.9% (inactive); that for `CCOc1ccc(NC(=O)Nc2ccc(-c3nc(-c4ccc(C)cc4C)co3)cc2)cc1` was 21.2% [at 0.16 µM] (inactive); that for `CCc1ccc2c(c1)cc(S(=O)(=O)c1ccccc1)c(=O)n2CC(=O)NC1CCCCC1` was -12.7% [at 1.35 µM] (inactive).

With `COc1ccccc1NC(=O)N1CCCCN2[C@H](CO)[C@@H](c3ccc(-c4cccc(C#N)c4)cc3)[C@H]2C1`, the max activity is 24.8% [at 10 µM] (inactive). Under `N#Cc1cccc(-c2ccc([C@H]3[C@H]4CN(Cc5ccccc5F)CCCCN4[C@H]3CO)cc2)c1` stands 26.6% [at 10 µM] (inactive); under `Cc1cccc(Cn2c(CN3CCC(C(=O)N4CCCC4)CC3)cc3ccccc32)c1`, -9.03% [at 0.35 µM] (inactive). Under `Cc1ccc(C2=NC3(CCN(CC(=O)Nc4ccccc4C(F)(F)F)CC3)NC2=O)cc1` stands -14.3% [at 0.35 µM] (inactive).

Regarding `CN(C)c1ccc(-c2nc3c([nH]2)c(=O)n(C)c(=O)n3C)cc1`, the max activity was 17.3% [at 10 µM] (inactive).

As for `Cc1ccc(-c2coc(-c3ccc(NC(=O)Nc4cc(F)ccc4F)cc3)n2)c(C)c1`, the max activity is -9.54% [at 5 µM] (inactive). Under `COc1ccc(CN2CCC3(CC(n4cnnc4)CO3)C2)cc1` (centres undefined) stands 33.5% (inactive); under `COCCCN1CCc2nc(SCc3nc(-c4ccccc4)oc3C)[nH]c(=O)c2C1`, 21% [at 2.6 µM] (inactive).

As for `COc1ccc(CN2CCc3nc(SCc4nc(-c5ccccc5)oc4C)[nH]c(=O)c3C2)cc1`, the max activity was -18.7% [at 2.6 µM] (inactive). Under `COc1ccccc1CN1CCc2nc(SCc3nc(-c4cccc(C)c4)oc3C)[nH]c(=O)c2C1` stands 14.5% [at 0.35 µM] (inactive); under `COc1ccc(NC(=O)CN2CCC3(CC2)N=C(c2cccc(F)c2)C(=O)N3)cc1OC`, 28.6% [at 10 µM] (inactive).

Turning to `COc1ccc(-c2nc(NCCCN(Cc3ccco3)C3CCCC3)c3ccccc3n2)cc1`, the max activity was -19.2% [at 5 µM] (inactive). The value for `COc1ccc(-c2nc(N(Cc3ccco3)C3CCCCC3)c3ccccc3n2)cc1` was -11.5% [at 2.6 µM] (inactive); that for `COc1ccc(-c2nc(N(CCN(C)C)Cc3ccccc3)c3ccccc3n2)cc1` was -20.1% [at 5 µM] (inactive). `CCCCN(Cc1ccco1)c1nc(-c2ccc(OC)cc2)nc2ccccc12`: the max activity was 14.7% [at 0.35 µM] (inactive). Regarding `CCCN(CCC)c1nc(-c2ccc(OC)cc2)nc2ccccc12`, the max activity is -8.92% [at 0.35 µM] (inactive). The value for `CCN(CCN(C)C)c1nc(-c2ccc(OC)cc2)nc2ccccc12` was -29.5% (inactive); that for `COc1ccc(-c2nc(N(C)c3ccc(F)cc3)c3ccccc3n2)cc1` was 36% (inactive). Under `CN(c1nc(-c2ccc(Cl)cc2)nc2ccccc12)C1CCCCC1` stands 11.9% [at 0.68 µM] (inactive).
